The subject of the test is VDR:RXRa (NR concentration 270 nM, RXRa partner concentration 90 nM). Nature of the test: PBM binding z-score (relative to random genomic background probes); higher = stronger binding; sequences stand for … in GC…GCGATTGACAGCGTAGAATGAAGG
On the procedure:
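Protein-binding microarray (Agilent 4x180K custom design, double-stranded 60-nt probes: 5' GC cap, 34-nt variable region, 24-nt constant primer region; full probe sequence given). Purified or IVT nuclear receptor:RXRα heterodimers (3:1 NR:RXRα, mostly 270:90 nM) or homodimers were incubated for 1 h in PBS with 2% milk and no ligand, then detected with Alexa488 antibodies. Fluorescence from o1-orientation probes (~5 replicates averaged) was converted to z-scores against 500 random hg19 background probes. Variable regions are seed direct-repeat (DR0–DR5) sites, all their single-nucleotide variants and half-site ablations.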
In turn, CCGAGTAGGTTATGGGGTATTCAGGCAACGGTGA gave a PBM binding z-score of 0.559.

As to CAAATTAGGTCACCGGAAGGTCAAAGTCCGCATG, the PBM binding z-score stood at 5.86.

Take TTACCAAGGTGAAAGGTCGTTTATGCACGCCTTG: the PBM binding z-score stood at 3.32.

On to GCTAGTTGGTCAGTAAAAGATCACACACCGGTCG, for which the PBM binding z-score was -0.204.

With ATCTCTAGGTATAGATAGTTCAGTGAATGCAAAT, the PBM binding z-score is 0.666.

Consider CCTACTGGGCCACGATAGGTCATTGATTCAGTGA, for which the PBM binding z-score was 1.15.

TCAGCCAGGTGAAGGTAACTCAGGTACGCAGTCG registered a PBM binding z-score of 0.261.

Regarding TAGCGTAGGTCATTCAGGGGCCAGTATAGAAAGC, the PBM binding z-score came out at 3.37.

In the case of AGTCAAAGTTCACTGGGTAACGTAAGATTCAGCT, the PBM binding z-score was 4.34.

CCTTGCGGGTCACGAGGTTATAGCACGACGAGCG: the PBM binding z-score amounted to 4.93.

For the sequence TCGAGTAGGTTAGTCGGGGCTTTCAGCCAACATA, the PBM binding z-score was -0.0861.

Sequence CGTCAAAGTTCAAGGTAACATAACAGAAAGCAGC gave a PBM binding z-score of 3.63.

For the sequence CCGACTAGGTTATGGGGCATTCAGGCAACGGTGA, the PBM binding z-score is -0.337.

Regarding TAGCCTAGGTCTTGCGGGCCAGTATAGTGTCGGC, the PBM binding z-score is -0.977.

Consider GCTTACGGGCCAAAGGTTATAGCATGAATAGAAT, for which the PBM binding z-score amounted to 0.816.

CCTACTGGGCCAAAGATCATTGATTCCAATGCTC gave a PBM binding z-score of -0.31.

Take ATATGTAGGTTACATCCGGGTCATTCAAGCTATG: the PBM binding z-score came out at 4.17.

With ATATATAGGTTAGCTGGGGTCATTCAGACTAGGC, the PBM binding z-score is 6.61.

TTACCAAGGTGAGCTGAGGTCGTAGATCCAACTC came in with a PBM binding z-score of 3.45.

Sequence GGAACGATGGCAAGTTGATAGCAGAGTTTGATGG had a PBM binding z-score of -0.469.

The sequence TCTCGGAGGACGCGAAGGTCAGAGCTTTCCAGAG returned a PBM binding z-score of 1.23.

Regarding TCTGCTAGGTCAACGATGGTCTGCTAATCTGCTA, the PBM binding z-score amounted to 0.981.

As to TAGCCTAGGTCATGCGGGCCCGTATAGTGTCGGC, the PBM binding z-score is 1.97.

Regarding ATATGTAGGTTAAATCCGGGTCATTCAGGCTATG, the PBM binding z-score worked out at 4.63.

CGTCAAAGTTCAAGGAAACGTAACAGAAAGCAGC displayed a PBM binding z-score of 3.29.

CTCGAAAGGTCGTGCTCAGGGGAGTATACCAAAC came in with a PBM binding z-score of 3.14.

TGGAGTAGGTTAGTCGGGGCATTCAGCCAACATA had a PBM binding z-score of 2.43.

As to CCTACTGGGCCATTCACAGGTCATTGATCATATG, the PBM binding z-score is 1.72.

Sequence ACTTACGGTTCAACGAGGTTATAGCACGCGTATA gave a PBM binding z-score of 7.06.

On to CAAACTAGGTCACGAAAGGTCACAGTCGAATGAC, for which the PBM binding z-score stood at 6.75.

The sequence CGTCCAAGGTCAGCAGGTCGGTGAAAGCGACGTG came in with a PBM binding z-score of 3.71.

In turn, TCATATAGGTAGAAGGTGAAAGTCGGTGTGGTAA yielded a PBM binding z-score of 0.866.

For the sequence ATATGTAGGTGACATCCGGGTCATTCAGGCTATG, the PBM binding z-score turned out to be 4.

Take ATCTCTAGGTAACATGTTCAGTGAAAGAGAGGAC: the PBM binding z-score is 0.0615.

With ATCGAACGGTCGTGAGGTGAGTATACAGAAAGGC, the PBM binding z-score was -0.0539.

The sequence AATACAGGGTCACTAGGCCAAAGTAGGTACGAAT returned a PBM binding z-score of 4.27.

Sequence CCTAGTTGGTCAGGAGGTCATACACCGGATATGA returned a PBM binding z-score of 3.75.

CGTCCAAGGTCAGCAGGTCAGTGAGAGCGACGTG displayed a PBM binding z-score of 4.04.

Take CCTTACGGGTCACTGACAGGTAATAGCATTTGGA: the PBM binding z-score stood at 3.17.

For the sequence ATCTCTAGGTAAAGATATTTCAGTGAATGCAAAT, the PBM binding z-score amounted to 0.441.

The values above are taken from the supplement of paper PMC6555819.
